According to PubChem BioAssay:
The source made the active and inactive calls.

Columns and labels:
[1] = test system: Plasmodium falciparum Sir2 (PF13_0152, Sir2A); assay: Plasmodium falciparum Sir2A binding compounds – biochemical, small-molecule microarray, 635 nm fluorescence, primary screen (AID 1098); conditions: fluorescence 635 nm, higher = more signal;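 note: score merges spot fluorescence intensity with its signal-to-noise ratio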
[2] = probe aDKK1 binding to arrayed compounds – biochemical, biotinylated probe, 635/667 nm fluorescence, primary screen (AID 1099); conditions: small-molecule microarray, higher = more signal;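 note: score merges 667nm spot fluorescence with signal to noise across triplicate slides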
[3] = probe aCHRDL2 binding to arrayed compounds – biochemical, biotinylated probe, 635/667 nm fluorescence, primary screen (AID 1100); conditions: small-molecule microarray, higher = more signal
[4] = change in splice reporter luminescence, either direction, cell-based, HEK293, spliceosome inhibition project, primary screen (AID 1101); conditions: HEK293 splicing luciferase reporter, 24 h, higher = more signal, called active from +8 up or from −8 down;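 note: HEK293 cells carrying a splicing-competent luciferase reporter gene; test concentration not given here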
[5] = target: Fibroblast growth factor 10 (Homo sapiens) (UniProt O15520); assay: compounds binding fibroblast growth factor 10 – biochemical, small-molecule microarray, 635 nm fluorescence, primary screen (AID 1102); conditions: FGF10 binding, fluorescence 635 nm, higher = more signal
Sequence of Fibroblast growth factor 10 (Homo sapiens) (O15520 whole entry, looked up): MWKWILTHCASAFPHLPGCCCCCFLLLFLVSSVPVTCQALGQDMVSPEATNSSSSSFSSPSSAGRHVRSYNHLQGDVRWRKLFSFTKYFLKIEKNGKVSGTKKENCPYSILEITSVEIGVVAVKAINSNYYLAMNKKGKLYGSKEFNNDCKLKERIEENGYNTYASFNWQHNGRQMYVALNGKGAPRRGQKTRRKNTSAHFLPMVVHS

[6] = test system: glycogen synthase kinase-3 (GSK3A per assay name; protocol says GSK3B); assay: compounds binding glycogen synthase kinase-3 – biochemical, small-molecule microarray, 635 nm fluorescence, GSK3A, primary screen (AID 1103); conditions: fluorescence 635 nm, higher = more signal; note: the record names both GSK3A and GSK3B
[7] = target: Epidermal growth factor receptor (Homo sapiens) (UniProt P00533); assay: compounds binding epidermal growth factor receptor – biochemical, small-molecule microarray, 635 nm fluorescence, primary screen (AID 1104); conditions: EGFR binding, higher = more signal;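 note: score merges 667 nm emission intensity with spot signal to noise over triplicate slides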
Sequence of Epidermal growth factor receptor (Homo sapiens) (P00533 whole entry, looked up): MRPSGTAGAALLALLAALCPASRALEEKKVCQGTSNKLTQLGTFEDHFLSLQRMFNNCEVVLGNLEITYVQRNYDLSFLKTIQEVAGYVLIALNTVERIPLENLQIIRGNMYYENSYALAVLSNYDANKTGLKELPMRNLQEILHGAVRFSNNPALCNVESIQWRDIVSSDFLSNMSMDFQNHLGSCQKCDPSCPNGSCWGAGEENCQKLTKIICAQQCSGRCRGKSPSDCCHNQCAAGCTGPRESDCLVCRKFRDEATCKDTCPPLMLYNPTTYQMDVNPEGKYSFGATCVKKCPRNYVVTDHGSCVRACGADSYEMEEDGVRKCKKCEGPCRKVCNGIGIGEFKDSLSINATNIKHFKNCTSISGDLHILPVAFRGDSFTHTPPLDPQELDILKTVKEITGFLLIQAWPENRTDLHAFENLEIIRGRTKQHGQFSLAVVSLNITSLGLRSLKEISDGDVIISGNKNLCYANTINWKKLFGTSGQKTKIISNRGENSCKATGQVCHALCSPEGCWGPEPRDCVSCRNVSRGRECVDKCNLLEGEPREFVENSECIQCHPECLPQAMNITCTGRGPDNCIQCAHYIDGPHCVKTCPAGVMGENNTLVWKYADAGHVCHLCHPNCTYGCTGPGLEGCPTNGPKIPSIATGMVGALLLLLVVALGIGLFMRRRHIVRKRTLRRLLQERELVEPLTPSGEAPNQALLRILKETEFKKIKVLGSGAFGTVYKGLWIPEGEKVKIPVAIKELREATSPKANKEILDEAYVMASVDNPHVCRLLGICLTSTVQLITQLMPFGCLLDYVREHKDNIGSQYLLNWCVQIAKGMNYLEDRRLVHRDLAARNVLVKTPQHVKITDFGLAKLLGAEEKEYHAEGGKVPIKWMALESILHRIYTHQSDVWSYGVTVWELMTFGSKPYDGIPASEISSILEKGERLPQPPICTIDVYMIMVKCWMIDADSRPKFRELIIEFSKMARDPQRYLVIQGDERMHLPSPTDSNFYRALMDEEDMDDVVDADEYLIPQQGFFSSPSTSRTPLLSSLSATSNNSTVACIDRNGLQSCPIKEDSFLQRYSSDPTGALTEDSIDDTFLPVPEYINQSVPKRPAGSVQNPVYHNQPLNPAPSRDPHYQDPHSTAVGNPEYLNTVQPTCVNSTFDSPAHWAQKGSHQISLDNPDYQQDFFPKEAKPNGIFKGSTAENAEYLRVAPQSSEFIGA

[8] = target: Follistatin-related protein 3 (Homo sapiens) (UniProt O95633); assay: compounds binding follistatin-related protein 3 – biochemical, small-molecule microarray, 635 nm fluorescence, primary screen (AID 1105); conditions: FSTL3 binding, higher = more signal;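 note: score merges emission near 667 nm and signal to noise per printed spot across three slides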
Sequence of Follistatin-related protein 3 (Homo sapiens) (O95633 whole entry, looked up): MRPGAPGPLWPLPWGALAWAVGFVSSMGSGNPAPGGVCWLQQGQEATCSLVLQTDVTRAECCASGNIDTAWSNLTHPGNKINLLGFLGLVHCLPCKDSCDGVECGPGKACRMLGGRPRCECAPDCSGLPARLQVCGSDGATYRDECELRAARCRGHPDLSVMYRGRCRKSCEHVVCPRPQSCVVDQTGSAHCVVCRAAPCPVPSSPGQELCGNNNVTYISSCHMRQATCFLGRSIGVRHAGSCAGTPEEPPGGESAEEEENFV

[9] = target: Dickkopf-related protein 1 (Homo sapiens) (UniProt O94907); assay: small molecules binding DKK1 protein – biochemical, small-molecule microarray, 635 nm fluorescence scan, primary screen (AID 1106); conditions: higher = more signal;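 note: score merges emission near 667 nm with signal to noise over three replicate slides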
Sequence of Dickkopf-related protein 1 (Homo sapiens) (O94907 whole entry, looked up): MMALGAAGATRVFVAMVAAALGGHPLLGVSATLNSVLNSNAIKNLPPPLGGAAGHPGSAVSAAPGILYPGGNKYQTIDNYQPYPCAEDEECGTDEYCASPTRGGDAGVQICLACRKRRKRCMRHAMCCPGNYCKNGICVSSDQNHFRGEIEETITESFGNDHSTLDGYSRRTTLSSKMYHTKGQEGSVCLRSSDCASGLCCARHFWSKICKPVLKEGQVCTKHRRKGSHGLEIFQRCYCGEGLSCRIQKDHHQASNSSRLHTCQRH

[10] = test system: Inhibin beta A chain (activin A); assay: small molecules binding activin A – biochemical, small-molecule microarray, 635 nm fluorescence scan, primary screen (AID 1107); conditions: INHBA, higher = more signal;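 note: mouse activin A protein probed at 4.33 µg/mL on printed slides; score merges bound-protein fluorescence near 667 nm with spot signal-to-noise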
[11] = test system: Human papillomavirus type 1a protein E7 (residues 44-93); assay: small molecules binding HPV E7 44-93 – biochemical, small-molecule microarray, residues 44-93, 635 nm fluorescence, primary screen (AID 1108); conditions: fluorescence 635 nm, higher = more signal;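 note: E7 fragment applied at 1 µg/mL in TBST for 1 h at 4 C; score combines spot fluorescence with its signal to noise ratio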
[12] = hepatitis C replication reporter changes, two-sided – Huh7 cells, luciferase reporter, HCV replication inhibitor project, primary screen (AID 1109); conditions: Huh7 HCV replicon luciferase reporter, 48 h; higher = more signal;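 note: huh7 hepatoma cells harbouring a luciferase neomycin HCV replicon reporter; luciferase luminescence as measure of HCV replicon replication; test concentration not given here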
[13] = target: Left-right determination factor 2 (Homo sapiens) (UniProt O00292); assay: small molecules binding LEFTY2 protein – biochemical, small-molecule microarray, 635 nm fluorescence scan, primary screen (AID 1110); conditions: higher = more signal
Sequence of Left-right determination factor 2 (Homo sapiens) (O00292 whole entry, looked up): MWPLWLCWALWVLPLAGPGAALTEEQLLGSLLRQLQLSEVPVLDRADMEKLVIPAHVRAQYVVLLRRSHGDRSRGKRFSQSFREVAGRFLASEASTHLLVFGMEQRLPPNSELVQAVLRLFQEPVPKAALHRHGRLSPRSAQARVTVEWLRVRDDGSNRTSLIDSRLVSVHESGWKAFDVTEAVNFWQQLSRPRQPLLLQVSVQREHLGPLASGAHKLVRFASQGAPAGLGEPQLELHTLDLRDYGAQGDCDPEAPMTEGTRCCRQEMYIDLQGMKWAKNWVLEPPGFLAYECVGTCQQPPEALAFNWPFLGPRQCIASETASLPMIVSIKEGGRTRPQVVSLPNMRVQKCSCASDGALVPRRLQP

[14] = target: Calmodulin-1 (Homo sapiens) (UniProt P0DP23); assay: small molecules binding calmodulin-1 with EGTA – biochemical, small-molecule microarray, Cy5-labelled CALM1, profiling panel (AID 1111); conditions: Cy5-CALM1 binding fluorescence, higher = more signal;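 note: labelled calmodulin applied in Tris saline Tween buffer holding calcium plus EGTA and DTT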
[15] = target: Calmodulin-1 (Homo sapiens) (UniProt P0DP23); assay: small molecules binding Ca-loaded calmodulin-1 – biochemical, small-molecule microarray, Cy5-labelled CALM1, plus calcium, artefact control for SMM control-protein annotation, profiling panel (AID 1112); conditions: Cy5-CALM1 binding fluorescence, higher = more signal;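 note: score merges spot fluorescence with signal to noise from triplicate slides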
[16] = probe aWnt5a binding to arrayed compounds – biochemical, biotinylated probe, 635/667 nm fluorescence, primary screen (AID 1113); conditions: small-molecule microarray, higher = more signal;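 note: score merges 667 nm fluorescence intensity with signal-to-noise per printed feature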
[17] = probe aShh binding to arrayed compounds – biochemical, biotinylated probe, 635/667 nm fluorescence, primary screen (AID 1114); conditions: small-molecule microarray, higher = more signal;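 note: probe is biotin-labelled aShh protein from a stem cell growth factor screen; measures binding of labelled protein to compounds printed on the slide; score merges feature fluorescence at 667 nm with signal-to-noise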
[18] = probe aNog binding to arrayed compounds – biochemical, biotinylated probe, 635/667 nm fluorescence, primary screen (AID 1115); conditions: small-molecule microarray, higher = more signal;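 note: probe is biotinylated aNog protein used at 0.15 µg/mL for 1 h at 4 C; z-score combines 667 nm fluorescence of each spot with its signal to noise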
[19] = target: Torsin-1A-interacting protein 1 (Homo sapiens) (UniProt Q5JTV8); assay: compound microarray binding of lysate hLAP1 – cell lysate, small-molecule microarray, COS7 lysate, 635/667 nm fluorescence, primary screen (AID 1116); conditions: 635 nm fluorescence, higher = more signal
Sequence of Torsin-1A-interacting protein 1 (Homo sapiens) (Q5JTV8 whole entry, looked up): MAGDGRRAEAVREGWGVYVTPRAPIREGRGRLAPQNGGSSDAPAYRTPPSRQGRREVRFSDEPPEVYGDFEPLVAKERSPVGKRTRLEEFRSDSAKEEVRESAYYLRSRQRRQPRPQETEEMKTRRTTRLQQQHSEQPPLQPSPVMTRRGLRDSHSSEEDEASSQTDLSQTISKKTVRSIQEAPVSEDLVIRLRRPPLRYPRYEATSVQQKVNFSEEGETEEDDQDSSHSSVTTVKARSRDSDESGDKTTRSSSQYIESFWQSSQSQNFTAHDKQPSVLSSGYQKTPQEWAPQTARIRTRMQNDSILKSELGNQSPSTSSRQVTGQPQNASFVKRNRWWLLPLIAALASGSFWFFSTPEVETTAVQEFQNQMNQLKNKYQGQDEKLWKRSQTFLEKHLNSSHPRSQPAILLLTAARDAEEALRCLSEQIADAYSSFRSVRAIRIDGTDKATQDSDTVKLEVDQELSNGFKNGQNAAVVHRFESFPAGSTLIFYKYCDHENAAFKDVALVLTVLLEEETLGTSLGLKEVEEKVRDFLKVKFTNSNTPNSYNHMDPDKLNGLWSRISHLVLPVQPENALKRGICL

[20] = target: Alpha-bungarotoxin (Bungarus multicinctus) (UniProt P60615); assay: compounds binding labelled alpha-BTX control protein – biochemical, small-molecule microarray, Alexa647 label, 635/667 nm fluorescence, artefact control for SMM control protein annotation, profiling panel (AID 1117); conditions: alpha-BTX-A647 binding fluorescence, higher = more signal
Sequence of Alpha-bungarotoxin (Bungarus multicinctus) (P60615 whole entry, looked up): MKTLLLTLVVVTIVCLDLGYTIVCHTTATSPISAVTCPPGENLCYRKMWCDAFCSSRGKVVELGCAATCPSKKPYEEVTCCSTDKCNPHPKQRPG

Question: What does the source list for `O=C1C[C@]2(c3ccc([N+](=O)[O-])cc3)C(=O)N(CCN3CCOCC3)c3cc(CO)ccc3[C@H]2N1C1CCCCC1`?
Answer: composite z-score [1]: 0.781; composite z-score [2]: 0.42; composite z-score [3]: 0.828; z-score [4]: -1.05 (inactive); composite z-score [5]: -0.142; composite z-score [6]: -0.587; composite z-score [7]: -0.517; composite z-score [8]: -0.875; composite z-score [9]: -0.877; composite z-score [10]: 0.342; composite z-score [11]: -1.26; z-score [12]: -0.809; composite z-score [13]: -0.91; composite z-score [14]: -0.146; composite z-score [15]: 0.0884; composite z-score [16]: -0.363; composite z-score [17]: -0.211; composite z-score [18]: -0.405; composite z-score [19]: -0.308; composite z-score [20]: -0.251

Question: What does the source list for `COCCCN1C(=O)[C@@]2(c3ccc([N+](=O)[O-])cc3)CC(=O)N(C3CCCCC3)[C@@H]2c2ccc(CO)cc21`?
Answer: composite z-score [1]: 0.555; composite z-score [2]: -0.24; composite z-score [3]: -0.319; z-score [4]: -0.237 (inactive); composite z-score [5]: 0.301; composite z-score [6]: 0.237; composite z-score [7]: -0.0732; composite z-score [8]: 0.593; composite z-score [9]: 0.3; composite z-score [10]: 0.717; composite z-score [11]: 0.215; z-score [12]: -1.4; composite z-score [13]: 0.289; composite z-score [14]: -0.463; composite z-score [15]: -1.17; composite z-score [16]: -0.096; composite z-score [17]: -0.223; composite z-score [18]: 0.439; composite z-score [19]: 0.0951; composite z-score [20]: 0.467

Question: Which results are given for `COCCOC(=O)N1C(=O)[C@@]2(c3cc(C#CC4=CCCCC4)ccc31)[C@H](C(N)=O)[C@H]1C(=O)O[C@H](c3ccccc3)[C@H](c3ccccc3)N1[C@@H]2c1ccc(OCCO)cc1`?
Answer: composite z-score [1]: 0.497; composite z-score [2]: -0.504; composite z-score [3]: -0.091; z-score [4]: 0.497 (inactive); composite z-score [5]: 1.31; composite z-score [6]: 1.1; composite z-score [7]: 0.0883; composite z-score [8]: 1.22; composite z-score [9]: 0.553; composite z-score [10]: 0.052; composite z-score [11]: -0.71; z-score [12]: -2.5; composite z-score [13]: 0.331; composite z-score [14]: -0.822; composite z-score [15]: -0.919; composite z-score [16]: -0.124; composite z-score [17]: 0.049; composite z-score [18]: 0.299; composite z-score [19]: 0.855; composite z-score [20]: 1.56

Question: What does the source list for `COCCOC(=O)N1C(=O)[C@@]2(c3cc(C#CCNC(N)=O)ccc31)[C@H](C(=O)NC[C@H](O)c1ccccc1)[C@H]1C(=O)O[C@H](c3ccccc3)[C@H](c3ccccc3)N1[C@@H]2c1ccccc1OCCO`?
Answer: composite z-score [1]: 1.5; composite z-score [2]: -0.547; composite z-score [3]: 0.218; z-score [4]: -0.0247 (inactive); composite z-score [5]: 1.04; composite z-score [6]: 0.628; composite z-score [7]: 0.366; composite z-score [8]: 1.01; composite z-score [9]: 0.711; composite z-score [10]: 1.05; composite z-score [11]: 1.35; z-score [12]: -0.807; composite z-score [13]: 0.0826; composite z-score [14]: 1.96; composite z-score [15]: 0.0588; composite z-score [16]: 0.207; composite z-score [17]: -0.0375; composite z-score [18]: 1.32; composite z-score [19]: 0.667; composite z-score [20]: 1.43

Question: With `COc1cc(CO)cc(I)c1O[C@H]1C=C(C(=O)NCCO)C[C@@H](N(CCN2CCOCC2)C(=O)C2CCOC2)[C@@H]1O` (stereo not given in full) as the molecule, how does the composite z-score [1] read?
Answer: 0.505

Question: What about the composite z-score [2] of the same molecule?
Answer: -0.424

Question: And the composite z-score [3]?
Answer: -0.544

Question: And the z-score [4]?
Answer: -0.145 (inactive)

Question: And the composite z-score [5]?
Answer: 1.29

Question: What about the composite z-score [6] of the same molecule?
Answer: 0.437

Question: And the composite z-score [7]?
Answer: -0.0432

Question: What about the composite z-score [8] of the same molecule?
Answer: 0.742

Question: And the composite z-score [9]?
Answer: 0.507

Question: And the composite z-score [10]?
Answer: -0.584

Question: And the composite z-score [11]?
Answer: -0.923

Question: What about the z-score [12] of the same molecule?
Answer: -0.282

Question: What about the composite z-score [13] of the same molecule?
Answer: 0.897

Question: And the composite z-score [14]?
Answer: -0.0002

Question: And the composite z-score [15]?
Answer: -0.543

Question: And the composite z-score [16]?
Answer: -0.247

Question: What about the composite z-score [17] of the same molecule?
Answer: 0.0639

Question: And the composite z-score [18]?
Answer: -0.281

Question: What about the composite z-score [19] of the same molecule?
Answer: 0.085

Question: And the composite z-score [20]?
Answer: 0.0392

Question: With `C=C/C=C/[C@H]1C(=C)CN([C@@H](Cc2ccccc2)C(=O)OC)[C@@H]1[C@H](O)Cc1ccccc1` as the molecule, how does the composite z-score [1] read?
Answer: -0.181

Question: What about the composite z-score [2] of the same molecule?
Answer: -0.167

Question: And the composite z-score [3]?
Answer: 0.44

Question: And the z-score [4]?
Answer: 1.04 (inactive)

Question: And the composite z-score [5]?
Answer: -0.557

Question: And the composite z-score [6]?
Answer: -0.546

Question: What about the composite z-score [7] of the same molecule?
Answer: -1.23

Question: And the composite z-score [8]?
Answer: -0.542

Question: What about the composite z-score [9] of the same molecule?
Answer: -0.306

Question: What about the composite z-score [10] of the same molecule?
Answer: 0.97

Question: What about the composite z-score [11] of the same molecule?
Answer: -0.784

Question: What about the z-score [12] of the same molecule?
Answer: -0.331

Question: What about the composite z-score [13] of the same molecule?
Answer: -1.09

Question: What about the composite z-score [14] of the same molecule?
Answer: -0.679

Question: What about the composite z-score [15] of the same molecule?
Answer: -1.1

Question: And the composite z-score [16]?
Answer: -0.129

Question: And the composite z-score [17]?
Answer: -0.138

Question: What about the composite z-score [18] of the same molecule?
Answer: -0.0624

Question: And the composite z-score [19]?
Answer: -0.207

Question: And the composite z-score [20]?
Answer: -0.217
